Hits are enriched below; roughly 3.4% of the tested compounds scored in any of these assays.
sPLA2-III inh – human group III sPLA2 inhibitors, primary screen, biochemical, QFRET, BODIPY PC-A2 liposome substrate. QFRET BODIPY PC-A2 liposome hydrolysis, fluorescence. AID 743126, 2013. inhibition, % at 12.2 µM. 0.56% of 370,000 active. Group 3 secretory phospholipase A2 (Homo sapiens), Q9NZ20;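 active means inhibition above mean plus 3 SD of compounds lying within the high and low control bounds, cut at about 19% in these data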
Target sequence (Q9NZ20 whole entry, looked up): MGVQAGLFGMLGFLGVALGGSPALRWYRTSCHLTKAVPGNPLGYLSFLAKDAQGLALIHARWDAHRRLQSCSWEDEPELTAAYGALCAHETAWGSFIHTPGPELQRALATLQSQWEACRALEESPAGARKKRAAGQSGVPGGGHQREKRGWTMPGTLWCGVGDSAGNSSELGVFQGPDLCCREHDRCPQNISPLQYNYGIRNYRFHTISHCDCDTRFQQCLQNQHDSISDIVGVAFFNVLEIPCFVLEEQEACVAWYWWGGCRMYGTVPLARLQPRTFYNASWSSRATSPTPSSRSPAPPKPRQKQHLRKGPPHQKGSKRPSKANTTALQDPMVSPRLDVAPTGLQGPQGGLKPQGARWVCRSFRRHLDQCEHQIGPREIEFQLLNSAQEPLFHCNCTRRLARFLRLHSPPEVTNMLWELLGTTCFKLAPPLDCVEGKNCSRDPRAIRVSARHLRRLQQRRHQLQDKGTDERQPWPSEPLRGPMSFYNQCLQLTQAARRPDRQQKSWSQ
ADAM17 inh – ADAM17 inhibitors, primary screen, biochemical, QFRET; 0.83% of 370,000 active; Disintegrin and metalloproteinase domain-containing protein 17 (Homo sapiens), P78536; inhibition, % at 6.95 µM; recombinant ADAM17, EDANS/DABCYL FRET peptide cleavage; AID 720648, 2013;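 active means inhibition above the mean of compounds lying between control limits plus 3 SD, set per campaign, cut at about 8.5% in these data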
PLCb3 inh – human PLC-beta3 inhibitors, primary screen, biochemical, fluorescence; Purified PLC-beta3, fluorogenic substrate; inhibition, % at 12.2 µM; 0.18% of 370,000 active; AID 720704, 2013; in the data active means inhibition above about 11%
KLK7 zymogen act – proKLK7 zymogen activators, primary screen, biochemical, fluorescence intensity; purified proKLK7, EDANS-DABCYL substrate fluorescence; 100% is mature enzyme control, 0% vehicle; activation, % at 7 µM; 0.9% of 370,000 active;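 active means activation above the mean of all tested compounds plus 3 SD, computed per campaign excluding outliers beyond control limits, cut at about 13% in these data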
PLC-gamma1 inh – PLC-gamma1 enzyme inhibitors, primary screen, biochemical, fluorescence, purified enzyme; 1-phosphatidylinositol 4,5-bisphosphate phosphodiesterase gamma-1 (Homo sapiens), P19174; 0.84% of 370,000 active; inhibition, % at 12.2 µM; AID 720700, 2013; fluorogenic substrate
ADAM10 inh – human ADAM10 inhibitors, primary screen, biochemical, QFRET, HTS | 0.62% of 370,000 active | inhibition, % at 7 µM | recombinant ADAM10, EDANS/DABCYL FRET peptide cleavage, 3 h | Disintegrin and metalloproteinase domain-containing protein 10 (Homo sapiens), O14672;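 active means inhibition above a per-campaign cutoff equal to the mean of compounds falling between control-based bounds plus 3 SD, cut at about 20% in these data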
PLCgamma1 ctr – PLC-gamma1 enzyme inhibitors, counter-screen for PLC-beta3 inhibitor project, biochemical, fluorescence; shares compounds with PLC-gamma1 inh; purified PLC-gamma1, fluorogenic substrate; inhibition, % at 12.3 µM; 3.1% of 3,300 active; AID 743258, 2014
PLCbeta3 conf – PLC-beta3 inhibitor confirmation, biochemical, fluorescence, purified enzyme; 1% of 3,300 active; shares compounds with PLC-gamma1 inh; inhibition, % at 12.3 µM; fluorogenic substrate fluorescence; AID 743261, 2014; in the data active means inhibition above about 11%
Hits are given with their value; i = inactive; nt = not tested or not shown. Unless noted, no stated cut-off is given here; in the data, active means inhibition above about 9.5%; inactive means the rest.

SMILES	sPLA2-III inh	ADAM17 inh	PLCb3 inh	KLK7 zymogen act	PLC-gamma1 inh	ADAM10 inh	PLCgamma1 ctr	PLCbeta3 conf
N#CC(c1ccc(Cl)cc1)c1nc2ccccc2nc1C(F)(F)F (centres undefined)	i	i	i	i	i	i	nt	nt
CCOC(=O)N1C(=O)C2(CCCCC2)N(c2ccccc2Cl)C1=S	i	i	i	i	11	i	i	i
CCC(C)[C@H](N)c1cn([C@@H](CCCCN)C(=O)N2CCNCC2)nn1 (some centres undefined)	i	i	i	i	i	i	nt	nt
Cc1ccc(N(CC(=O)NCc2ccc3c(c2)OCO3)C(=O)c2csnn2)cc1	i	i	i	i	i	i	nt	nt
COc1cc(/C=N/Nc2nc(Nc3ccccc3)nc(N3CCCCC3)n2)ccc1OCC(=O)O	i	i	i	i	12	i	i	i
O=C(Cn1cnc2sc(-c3ccccc3)cc2c1=O)NCc1ccccc1	i	i	i	i	9.5	i	i	i
CCOC(=O)Cn1nnc(-c2ccccc2)n1	i	i	13.6	i	i	i	i	i
COc1cc2[nH]c(=O)n(C3CCCCC3)c(=O)c2cc1OC	i	i	14	i	13	i	i	i
Cc1ccc(C)c(NC(=O)CN(C)C(=O)COc2cccc3c2OC(C)(C)C3)c1	i	i	i	i	i	i	nt	nt
COC(=O)[C@]1(Cc2ccccc2)N[C@H](CN(C)C(=O)c2ccc(F)cc2)[C@@H]2C(=O)N(Cc3ccccc3)C(=O)[C@@H]21	i	i	i	i	i	i	nt	nt
O=C1/C(=C/C=C/c2ccco2)SC(=S)N1c1ccc(O)cc1	i	i	i	i	21.9	i	i	i
C[C@H](CO)N1C[C@H](C)[C@@H](CN(C)S(C)(=O)=O)Oc2c(NC(=O)Nc3ccc(C(F)(F)F)cc3)cccc2C1=O	i	i	12	i	i	i	i	i
CCC(=O)Nc1cc(C(=O)OCC(=O)c2ccccc2Cl)ccc1C	i	i	i	i	13	i	i	i
COc1ccc(N2C(=O)C3CCCCC3C2=O)cc1NC(=O)c1ccccc1 (centres undefined)	i	i	i	i	i	i	nt	nt
O=C(c1cccnc1)N1CCCC(Nc2ccc(F)cc2)C1 (centres undefined)	i	i	i	i	15	i	i	i
CN(C)Cc1c(C(C)(C)O)[nH]c2cc(F)ccc12	i	i	i	i	i	i	nt	nt
Cc1ccc(N(CC(=O)NC2CCCC2)C(=O)CCC(=O)Nc2nc(C)cs2)cc1	i	i	i	i	9.6	i	i	i
COc1cccc(C(=O)N2CCC[C@H]2C(=O)N2CCC[C@H]2C(=O)N[C@H](C)c2ccccc2)c1	i	i	i	i	i	i	nt	nt
O=C(c1cccn2c(=O)c3cc(Cl)ccc3nc12)N1CCN(Cc2ccc3c(c2)OCO3)CC1	i	i	i	i	i	i	nt	nt
Fc1ccc(-c2cc(-c3cccs3)cc(-c3ccccc3)n2)cc1	i	i	i	i	14	i	i	i
Clc1cccc2sc(N3CCN(c4ccccc4)CC3)nc12	i	i	i	i	11	i	i	i
C/C(=N\NC(=S)NC(C)C)c1ccccc1	i	i	i	i	i	i	nt	nt
O=C(CSc1nc2ccccc2[nH]1)NCCc1ccc(Cl)cc1	i	i	i	i	11	i	i	i
CCOc1cc(C)c(Cl)cc1S(=O)(=O)NC1CC(C)(C)NC(C)(C)C1	i	i	i	i	10.3	i	i	i
Cc1cccc(CCNC(=O)C2CCCN(S(=O)(=O)c3cccc4nsnc34)C2)c1 (centres undefined)	i	i	i	i	17	i	i	i
SMILES	sPLA2-III inh	ADAM17 inh	PLCb3 inh	KLK7 zymogen act	PLC-gamma1 inh	ADAM10 inh	PLCgamma1 ctr	PLCbeta3 conf
CC(C(=O)c1ccc(-c2ccccc2)cc1)[n+]1cccc(NC(=O)c2ccccc2)c1 (centres undefined)	i	i	i	i	9.7	i	i	i
Cc1ccc(Cn2cc(CN3CC(N4CCCCC4)CS3(=O)=O)nn2)cc1 (centres undefined)	i	i	i	i	i	i	nt	nt
O=C(NCc1ccncc1)[C@@H]1CCCN1C(=O)[C@@H]1CCCN1C(=O)c1ccccc1Cl	i	i	i	i	i	i	nt	nt
O=C1NC(c2ccccc2)c2c(-c3ccccc3)n[nH]c21 (centres undefined)	i	i	i	i	i	i	nt	nt
O=C(O)C1(Nc2ccc(Cl)cc2)CCCC1	i	i	i	i	i	i	nt	nt
CC(C)CN(C(=O)COC(=O)c1ccc(Br)cc1)c1c(N)n(Cc2ccccc2)c(=O)[nH]c1=O	i	i	i	i	i	i	nt	nt
CCn1nnnc1SCC(=O)N1CCCc2ccccc21	i	i	11	i	i	i	i	i
COC(=O)c1sc2ccccc2c1NC(=O)c1ccc(S(=O)(=O)N2CC(C)CC(C)C2)cc1 (centres undefined)	i	i	i	i	i	i	nt	nt
CCn1c(SCC(=O)Nc2nc(-c3ccc(C)cc3)cs2)nnc1-c1ccccc1	i	i	i	i	i	i	nt	nt
COc1cc2c(cc1OC)CN(C(=O)c1cc(Cl)nc(Cl)c1)CC2	i	i	i	i	i	i	nt	nt
COc1ccc(NS(=O)(=O)c2cn(C)nc2C)cc1	i	i	i	i	12	i	i	i
O=C(NNC(=O)c1csc(-c2cccnc2)n1)c1ccccc1	i	i	i	i	9.6	i	i	i
NCCCCC(N)c1cn([C@@H](CCC(=O)O)C(=O)N2CCNCC2)nn1 (some centres undefined)	i	i	13	i	i	i	i	i
O=[N+]([O-])c1cc(Br)c2c(c1)CCN2	i	i	12.6	i	i	i	i	i
O=C(Nc1ccccc1Cl)c1cc(C2CCCN(C(=O)CCc3ccccc3)C2)on1 (centres undefined)	i	i	i	i	9.8	i	i	i
Cc1ccc(C(NC(=O)N2CC(C)OC(C)C2)C(Cl)Cl)cc1F (centres undefined)	i	i	13.4	i	i	i	i	i
O=C(c1ccc(Br)cc1)c1cc([N+](=O)[O-])ccc1N1CCCCC1	i	i	i	i	14	i	i	i
CCCC[C@@H](CN[C@H](C)CNC)NCC1CCC(C(C)(C)C)CC1 (some centres undefined)	i	i	i	i	i	i	nt	nt
O=C(Cn1c(-c2ccccc2)noc1=O)Nc1ccc(S(=O)(=O)N2CCOCC2)cc1	i	i	i	i	i	i	nt	nt
Cn1cnnc1SCC(=O)n1c2ccccc2c2ccccc21	i	i	i	i	14	i	i	i
